# Giardia FBPA inh: qHTS Assay for Inhibitors of Fructose-1,6-bisphosphate Aldolase from Giardia Lamblia | purified Giardia FBPA | 290,000 tested, 0.71% active | AID 2451, 2010 | Potency, µM (doses to about 59.6 µM), for inactives: at the top dose activity, negative = inhibition, usual class: inhibitors; also: potency is read from the fitted curve at half-maximal effect; nearly all actives have a fitted effect of over 55% in size
# Target sequence (A8B2U2 whole entry, looked up): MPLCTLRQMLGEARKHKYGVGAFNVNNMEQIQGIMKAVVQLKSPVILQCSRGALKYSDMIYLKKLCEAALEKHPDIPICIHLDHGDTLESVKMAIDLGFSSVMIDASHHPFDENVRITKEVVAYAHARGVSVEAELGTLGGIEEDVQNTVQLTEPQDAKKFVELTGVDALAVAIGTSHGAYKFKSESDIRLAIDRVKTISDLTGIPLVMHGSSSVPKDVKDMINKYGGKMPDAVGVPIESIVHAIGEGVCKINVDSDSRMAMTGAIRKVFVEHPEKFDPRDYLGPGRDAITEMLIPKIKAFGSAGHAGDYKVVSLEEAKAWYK
#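 40 nM FBPA preincubated 10 min at RT with compound (up to 57.5 uM final), then substrate plus GAPDH/TPI/NAD/arsenate coupling and diaphorase/resazurin added. Fluorescence read after 20 min at RT, 525/598 nm.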
# RE007 growth inh: qHTS Assay for Inhibitors of the HIV-1 protein Vpr; 360,000 tested, 0.21% active; Potency, µM (series often up to 92.2 µM), without a hit: at the top dose activity change, negative = less growth, hits mostly inhibitors; S. pombe RE007 Vpr strain, BacTiter-Glo ATP luminescence, 24 h; AID 651644, 2012; active = well fitted falling curve with a large enough effect; inconclusive = small, poorly fitted or top-dose-only effect; inactive = no such curve, though single readings can be large or run the other way; also: potency is read from the fitted curve at half-maximal effect; nearly all actives have a fitted effect of over 50% in size
#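 Fission yeast RE007 carrying one integrated HIV-1 vpr copy, seeded at OD 0.01 in PMG+AL medium with 23 nL pinned compound. Grown 24 h at 30 degrees; viability read by BacTiter-Glo luminescence after 5 min.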
# FMDV antiviral: High Throughput Screening for Foot and Mouth Disease Virus Antivirals | FMDV antiviral cell-based qHTS | Potency, µM (highest dose often 57.9 µM), for inactives: at the top dose activity change, negative = inhibition, usual class: inhibitors | 410,000 tested, 1.2% active; calls by dose curve; tested in HEK293T cells; also: read-out not given here; potency is read from the fitted curve at half-maximal effect; nearly all actives have a fitted effect of over 45% in size
# HCMV inh: qHTS Assay for inhibitors of the human cytomegalovirus (HCMV) | HFF cells, HCMV-luciferase reporter, 72 h; hits give low values | activity change, negative = inhibition, % at 57.5 µM | 410,000 tested, 4.5% active | AID 1259415, 2018; in the data active = activity change below about -60%; inconclusive = no clear call, values can overlap the other calls; inactive = above about -39%
#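 Luciferase read-out from HCMV-luciferase-infected HFFs (MOI 1 PFU/cell) 72 h post infection at 37C; compounds added after 16 h cell attachment; activity normalized between buffer-only basal and Salinomycin (10uM) inhibitor controls.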
# Sm TGR block: qHTS Assay for the Inhibitors of Schistosoma Mansoni Peroxiredoxins | purified TGR, DTNB reduction, TNB absorbance 405 nm | 360,000 tested, 3% active | Potency, µM (titrated, usually from 114 µM), for the others: at the highest dose activity change, negative = inhibition, most hits filed as inhibitors | Schistosoma mansoni thioredoxin glutathione reductase (TGR), Q962Y6; also: potency is read from the fitted curve at half-maximal effect; nearly all actives have a fitted effect of over 60% in size
#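 TGR 20 nM + NADPH 100 uM (dispensed conc.), cpd preinc 15 min RT; start with NADPH (500 uM addition) then DTNB (15 mM addition). Kinetic TNB absorbance, 405 nm filter. Four-parameter Hill fit across titration.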
# Tb PYK inh: qHTS of Trypanosoma Brucei Inhibitors; TbPYK enzyme, Kinase-Glo Plus ATP luminescence, 45 min; Potency, µM (top dose mostly 76.8 µM), for inactives: at the highest dose activity, negative = inhibition, usual class: inhibitors; 410,000 tested, 0.12% active; AID 624173, 2012; also: potency is read from the fitted curve at half-maximal effect; nearly all actives have a fitted effect of over 50% in size
#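 Enzyme and substrate buffer are dispensed first and compound is pin-transferred. ADP at 130 uM final then starts the reaction, which runs 45 min at room temperature. Detection reagent is added for 10 min before luminescence is imaged.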
# Active calls of the source: *; ? = inconclusive; nt = no result given; ! = a repeat was not active. Only some compounds are listed: those with a hit (about 7.7% of all), similar ones and a draw of the others. Unless noted, calls follow the shape of the dose curve; as a rule, active = well fitted curve in the direction sought with a large enough effect; inconclusive = small, poorly fitted or top-dose-only effect, or another doubt; inactive = no such curve, though single readings can be large; an effect the other way counts as inactive or inconclusive. % is scaled to controls: 0 for no effect and ±100 for the full control effect.
SMILES,Giardia FBPA inh,RE007 growth inh,FMDV antiviral,HCMV inh,Sm TGR block,Tb PYK inh
Cc1cccc(NC(c2cccc(Cl)c2)c2ccc3cccnc3c2O)n1 (stereo not given),nt,nt,-12%,-98*,4.5µM*,20%
Cc1cc(C(=O)CCl)c(C)n1-c1c(C)n(C)n(-c2ccccc2)c1=O,4%,-7%,28µM*,-35,0%,-1%
CC(Nc1ncnc2c1cnn2-c1cccc(Cl)c1)c1ccccc1 (stereo not given),nt,nt,12%,69,5%,-2%
COc1cccc2sc(Nc3nc4ccc(NC(C)=O)cc4s3)nc12,-5%,4%,-19%,-83*,-10%,-8%
COc1ccc(CN2CCN(c3ccc(F)cc3)CC2)c(OC)c1OC,-12%,-20%,-11%,8,8%,2%
CCOC(=O)c1ccc(CN(Cc2ccc(F)cc2)S(=O)(=O)c2ccc(F)c(C(=O)Nc3cc(Cl)ccc3OC)c2)cc1,nt,nt,-25%,-38,-3%,5%
CCC(Cn1nnc2ccccc2c1=O)NC(=O)Nc1cc(Cl)ccc1OC (stereo not given),nt,nt,1%,14,1%,-1%
CC12CCC(C(=O)Nc3cccc(Cl)c3)(C(Br)C1=O)C2(C)C (stereo not given),-3%,2%,?,-31,4%,-13%
O=C(CC1SC(=Nc2ccccc2)N(CCCO)C1=O)Nc1ccc(Cl)cc1 (stereo not given),10%,11%,14µM*,nt,-8%,1%
COc1cccc(-c2nnc3sc(CN4CCCCC4)cn23)c1,nt,nt,-23%,23,5%,2%
O=C1CCCN1CCC1CCN(C2CC(=O)N(c3ccc(Cl)cc3)C2=O)CC1 (stereo not given),0%,5µM*,nt,2,18µM*,4%
CC(C)Oc1ccc(Nc2cc3[nH]c(-c4cccc(F)c4)cc3cn2)cc1,nt,nt,nt,-30,nt,nt
Cn1c(=O)c(=O)n(C)c2cc(N3CCCC3)c(NS(=O)(=O)c3ccc(F)cc3)cc21,-30%,-11%,-14%,-26,?,-4%
CN1CCN(C(c2ccc(Br)cc2)c2cc(Cl)c3cccnc3c2O)CC1 (stereo not given),10%,-6%,?,126,0.63µM*,44%
O=C(C1CCN(c2ncnc3c2nc2n3CCCCC2)CC1)N1CCN(c2ccccc2F)CC1,-1%,8%,?,-64*!,-2%,4%
CCOC(=O)C(=Cc1ccc(-n2cncn2)cc1)C(=O)OCC,0%,-19%,28µM*,-100*,16µM*,0%
COc1ccccc1C1C=C(c2ccc(Cl)cc2)Nc2nc(NS(C)(=O)=O)nn21 (stereo not given),0%,nt,nt,nt,40µM*,nt
CCN(CC)S(=O)(=O)c1ccc(/C=C/C(=O)Nc2ccccc2N2CCOCC2)cc1,5%,-5%,-13%,-16,4%,7%
O=C(c1ccncc1)c1ccc(N2CCN(C3CC(=O)N(Cc4ccccc4)C3=O)CC2)cc1 (stereo not given),2%,-22%,16µM*,-63*,-9%,-4%
COc1ccc(C(=O)NC(=S)N2CCOCC2)cc1[N+](=O)[O-],nt,9%,-10%,-25,4%,?
COc1ccc2cc3c(N)nn(C(=O)c4ccccc4Cl)c3nc2c1,3%,-8%,?,-70*,-1%,-1%
O=C(Cn1c(-c2ccco2)nc2ccccc21)N1CCCCC1,-2%,-2%,1%,17,?,12%

# Bioassay records as filed in PubChem.
